Results filed as inconclusive are left out. Where a call stands in place of a potency, no number is given. Activity calls are given as the source filed them. Calls come from the whole dose curve; as a rule, active = well fitted inhibition curve with a large enough effect; inconclusive = small, poorly fitted or top-dose-only effect; inactive = no such curve, though single readings can be large or run the other way.
Target: N-terminal Xaa-Pro-Lys N-methyltransferase 1 (Homo sapiens) (UniProt Q9BV86)
Assay: qHTS Assay for Inhibitors of N-terminal methyltransferase 1 (NTMT1): MTaseGlo Confirmatory Screen, Round 2
How it was run: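 NTMT1 (125 nM) with 100 µM SAM was preincubated ~15 min with compound, then 1 µM SPKRIA peptide was added for 30 min at RT. SAH was detected by MTase-Glo luminescence, normalized to no-enzyme and DMSO controls, and fitted to a 4-parameter Hill equation.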

N-terminal Xaa-Pro-Lys N-methyltransferase 1 (Homo sapiens), sequence (Q9BV86 whole entry, looked up): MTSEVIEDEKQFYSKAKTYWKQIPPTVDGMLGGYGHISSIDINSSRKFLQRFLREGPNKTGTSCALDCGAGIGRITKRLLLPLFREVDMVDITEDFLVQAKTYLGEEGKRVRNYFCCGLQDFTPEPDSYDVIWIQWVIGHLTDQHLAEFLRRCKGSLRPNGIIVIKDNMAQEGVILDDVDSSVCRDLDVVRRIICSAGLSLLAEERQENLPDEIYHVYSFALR

Compound | Potency
O=Nc1ccc2oc(=O)ccc2c1 | inactive
Nc1ccc(CCNc2ncnc3c2ncn3C2OC(CO)C(O)C2O)cc1 (stereo not drawn) | inactive
Cc1cc(C)c(CNC(=O)c2cc(-c3ccc(CN4CCOCC4)cc3)cc3c2cnn3C2CCCC2)c(=O)[nH]1 | inactive
